This is a sample that favours compounds with a hit; in the whole collection about 1.2% have one here.
GSH fluor: compound fluoresces at 488/530 nm on GSH beads; GSH beads flow cytometry, compound fluorescence 488/530 nm; stronger effect = higher value; fluorescence (KMESF) at 10 µM; 190,000 compounds, 0.25% hits; AID 1776; in the data active means fluorescence above about 89;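 further: glutathione beads carrying GST-tagged Bcl family fusion proteins plus one bare bead set; values are compound well signal with DMSO vehicle wells as background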
RGS16-Gao HTS: RGS16-Galphao interaction regulator (human); AID 1441; 220,000 compounds, 0.38% hits; O15492+P09471; bead-based flow cytometry RGS16-Galphao binding, fluorescence; actives lie on both sides; binding response (% of control), % at 10 µM;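 further: Galphao activated by GDP with aluminum fluoride before binding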
RGS7-Gao: regulators of human RGS7-Galphao interaction; 220,000 compounds, 0.35% hits; binding response (% of control), % at 10 µM; Multiplexed bead flow cytometry, RGS7-Galphao binding; actives lie on both sides; in the data active means binding response below about 49% or above about 150%;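 further: fluorescent Galphao held in activated GDP-AlF4 state binding bead-coupled RGS7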
RGS8-Gao reg: regulators of human RGS8-Galphao interaction; P09471; multiplexed bead flow cytometry, RGS8-Galphao binding; actives lie on both sides; response (percent of control binding), % at 10 µM; 220,000 compounds, 0.34% hits; AID 1423; in the data active means response below about 60% or above about 140%; inactive means in between;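 further: Galphao activated as the GDP aluminium fluoride complex binding bead-coupled RGS8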
RGS4-Gao reg: human RGS4-Galphao interaction regulation; 220,000 compounds, 0.33% hits; AID 1415; Multiplexed bead flow cytometry, RGS4-Galphao binding; actives lie on both sides; binding response (% of control), % at 10 µM; P09471; in the data active means binding response below about 49% or above about 150%; inactive means in between;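 further: fluorescent Galphao activated with aluminum fluoride binding bead-coupled RGS4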
Avidin fluor: compound fluoresces at 488/530 nm on avidin beads | compound fluorescence 488/530 nm, flow cytometry; stronger effect = higher value | fluorescence (KMESF) at 10 µM | AID 1775 | 220,000 compounds, 0.38% hits; in the data active means fluorescence above about 47
RGS-Gao: RGS4-Galphao interaction regulator (human); multiplexed bead flow cytometry, RGS–Galpha-o binding; RGS4–Galpha-o binding response, % at 10 µM; 1,600 compounds, 99% hits; shares compounds with RGS16-Gao HTS;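 further: fluorescently labeled Galpha-o bound to GDP with aluminium fluoride binding biotinylated RGS beads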
Biotin-avidin: counter-screen: compounds disrupting biotin binding to avidin beads; shares compounds with RGS16-Gao HTS; streptavidin beads, fluorescein-biotin binding, flow cytometry; inhibition, % at 10 µM; 1,700 tested, under 10 active; AID 1783;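 active means inhibition above 50%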;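 further: median green fluorescence of gated singlet beads compared with DMSO control wells; 0% = DMSO wells and 100% = complete loss of bead fluorescence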
RGS8-Gao single: RGS8-Galphao interaction regulation, single point confirmation; shares compounds with RGS16-Gao HTS; bead-based flow cytometry RGS8-Galphao binding, fluorescence; actives lie on both sides; binding response (% of control), % at 10 µM; 1,700 compounds, 3% hits; in the data active means binding response below about 72% or above about 130%; inactive means in between;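 further: Galphao activated as GDP AlF4 complex before binding bead RGS8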
RGS7-Gao single: confirmation of regulators of human RGS7-Galphao interaction | shares compounds with RGS16-Gao HTS | bead-based flow cytometry RGS7-Galphao binding; actives lie on both sides | response (percent of control binding), % at 10 µM | 1,700 compounds, 7.8% hits; in the data active means response below about 75% or above about 130%; inactive means in between;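 further: fluorescent Galphao activated with GDP and aluminum fluoride binding bead-coupled RGS7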
RGS16-Gao single: confirmation of regulators of human RGS16-Galphao interaction. shares compounds with RGS16-Gao HTS. bead-based flow cytometry, RGS16-Galphao binding; actives lie on both sides. response (% of control binding), % at 10 µM. 1,700 compounds, 4% hits. AID 1838; in the data active means response below about 74% or above about 130%; inactive means in between;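 further: Galphao activated as the GDP aluminium fluoride complex binding bead-coupled RGS16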
RGS4-Gao single: RGS4-Galphao interaction regulation, single point confirmation; 1,700 compounds, 4% hits; binding response (% of control), % at 10 µM; shares compounds with RGS16-Gao HTS; AID 1840; RGS4-Galphao binding, multiplexed bead flow cytometry; actives lie on both sides; in the data active means binding response below about 74% or above about 130%; inactive means in between
RGS19-Gao single: confirmation of regulators of human RGS19-Galphao interaction; shares compounds with RGS16-Gao HTS; 1,700 compounds, 5% hits; bead-based flow cytometry RGS19-Galphao binding; actives lie on both sides; response (percent of control binding), % at 10 µM; AID 1841; in the data active means response below about 50% or above about 160%; inactive means in between;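 further: 100% = no compound control and 0% = blank background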
Target sequence (P09471 whole entry, looked up): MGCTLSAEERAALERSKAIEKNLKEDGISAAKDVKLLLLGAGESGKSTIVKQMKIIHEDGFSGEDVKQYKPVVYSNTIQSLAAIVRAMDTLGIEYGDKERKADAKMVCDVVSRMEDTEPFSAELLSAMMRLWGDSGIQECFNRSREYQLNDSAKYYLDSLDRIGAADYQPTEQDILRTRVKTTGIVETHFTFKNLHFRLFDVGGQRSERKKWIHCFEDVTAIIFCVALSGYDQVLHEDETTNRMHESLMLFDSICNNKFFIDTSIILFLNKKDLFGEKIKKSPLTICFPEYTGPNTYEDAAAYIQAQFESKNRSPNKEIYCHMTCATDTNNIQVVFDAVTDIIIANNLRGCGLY
Target sequence (P49795 whole entry, looked up): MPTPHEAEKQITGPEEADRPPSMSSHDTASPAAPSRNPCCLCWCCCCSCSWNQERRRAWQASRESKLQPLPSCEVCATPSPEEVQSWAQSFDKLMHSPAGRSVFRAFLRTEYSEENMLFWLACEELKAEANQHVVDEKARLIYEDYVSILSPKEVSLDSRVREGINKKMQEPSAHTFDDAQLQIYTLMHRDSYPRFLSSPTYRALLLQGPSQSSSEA
An asterisk follows results filed as active; ? = inconclusive; · = no result given; [ ] = another dose, or the depositor's remark. Unless noted, how the calls were made is not given here.

SMILES | GSH fluor | RGS16-Gao HTS | RGS7-Gao | RGS8-Gao reg | RGS4-Gao reg | Avidin fluor | RGS-Gao | Biotin-avidin | RGS8-Gao single | RGS7-Gao single | RGS16-Gao single | RGS4-Gao single | RGS19-Gao single
COCCCNC(=O)CSc1ccc(Cl)cc1 | 11 | 94 | 101 | 98 | 96 | 5 | · | · | · | · | · | · | ·
C/C(=C\C(=O)C(F)(F)F)Nc1ccc(C)cc1 | 12 | 598 | 117 | 166*[activator] | 120 | 5 | 120* | 0 | 99 | 101 | 97 | 99 | 104
O=C(NNC(=O)C1CC2CCC1C2)c1sc2ccccc2c1Cl (configuration not stated) | 17 | 103 | 166*[activator] | 101 | 109 | 94* | 109* | -2 | 101 | 102 | 104 | 103 | 106
NS(=O)(=O)c1ccc(CNC(=O)/C=C/c2ccco2)cc1 | · | 97 | ? | 94 | 98 | 8 | · | -2 | 91 | 93 | 95 | 96 | 85
CCOc1ccc(S(=O)(=O)NC2CCCCCC2)cc1 | 23 | 38 | 35* | 50* | 46* | 5 | · | -1 | 114 | 104 | 123 | 103 | 121
CCOc1ccc(-c2nnc(-c3ccccc3)o2)cc1 | 16 | 95 | 94 | 99 | 96 | 5 | · | · | · | · | · | · | ·
COCCNC(=O)c1cc(Sc2nnc(C)s2)nc2ccccc12 | · | 40 | ? | 60* | 36* | 2 | · | -1 | 105 | 94 | 111 | 96 | 109
CCCc1nc(SCC(=O)Nc2nnc(SCC)s2)c2c(=O)n(C)c(=O)n(C)c2n1 | 19 | 53 | 44* | 59* | 54 | 4 | 54* | · | · | · | · | · | ·
Cn1c(N)c(C(=O)COC(=O)CNS(=O)(=O)c2cccc(Cl)c2)c(=O)n(C)c1=O | 9 | 106 | 97 | 103 | 100 | 13 | · | · | · | · | · | · | ·
CN(C)CCNc1oc(-c2cccc(Cl)c2)nc1C#N | 11 | 5.0* | 12* | 31* | 0.2* | 5 | · | -1 | 98 | 98 | 99 | 99 | 105
COc1ccccc1OCCCCOc1ccccc1C(C)=O | 11 | 6.0* | 7.4* | 15* | 18* | -4 | · | 0 | 102 | 98 | 102 | 102 | 100
O=C(Nc1c(C(=O)Nc2ccccc2)cnn1-c1ccccc1)c1ccco1 | 5 | 58 | 93 | 89 | 93 | 4 | · | · | · | · | · | · | ·
COc1cc(OC)cc(-c2n[nH]c(=S)n2-c2ccc3c(c2)OCO3)c1 | 15 | 21* | 104 | 81 | 101 | 1 | 101* | 3 | 97 | 105 | 97 | 104 | 88
Cc1ccc(C2=NN3C(=O)c4ccccc4C3C2)cc1 (configuration not stated) | · | 40 | ? | 64 | 26* | 1 | · | -2 | 102 | 98 | 102 | 101 | 113
Cc1cn(Cc2ccccc2)c(=O)[nH]c1=O | 4 | 102 | 102 | 101 | 103 | 14 | · | · | · | · | · | · | ·
N#CC(=C1N=c2ccccc2=N1)c1c(O)[nH]c2ccccc12 | 11 | 91 | 100 | 98 | 90 | 9 | · | · | · | · | · | · | ·

High-throughput results as filed in PubChem BioAssay.
